What all share (conditions): mRNA level, 48 h; actives raise or lower the signal
Read-out in assay [1]: matrix metalloproteinase-3 (MMP3), MMP3 (gene 4314)
Put plainly: LTEA_HepaRG_MMP3: Life Technologies and Expression Analysis (LTEA) Assay for matrix metalloproteinase-3 (MMP3) using HepaRG (AID 2283519). In outline: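 HepaRG, human; 48 h dosing, 8 conc. (max 100 uM, half-log), duplicate, 0.5% DMSO. Readout: MMP3 transcript by Fluidigm TaqMan qRT-PCR, ACTB/GAPDH/POLR2A-normalised. Gain or loss fitted vs DMSO.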

Read-out in assay [2]: Paternally Expressed 10 (PEG10), PEG10 (gene 23089)
Put plainly: LTEA_HepaRG_PEG10: Life Technologies and Expression Analysis (LTEA) Assay for Paternally Expressed 10 (PEG10) using HepaRG (AID 2283520). In outline:
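Differentiated HepaRG cells exposed 48 h in serum-free induction medium to eight half-log concentrations topping at 100 uM, 0.5% DMSO, in duplicate. PEG10 mRNA quantified by TaqMan qRT-PCR, normalized to ACTB, GAPDH and POLR2A; bidirectional fit versus DMSO.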

Read-out in assay [3]: Protein phosphatase 2A (PPP2R4), PTPA (gene 5524)
Put plainly: LTEA_HepaRG_PPP2R4: Life Technologies and Expression Analysis (LTEA) Assay for Protein phosphatase 2A (PPP2R4) using HepaRG (AID 2283522). In outline: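 Differentiated human HepaRG cells in serum-free induction medium were exposed 48 h to 8 concentrations (top 100 µM, half-log steps, duplicate) in 0.5% DMSO. PPP2R4 mRNA was measured by TaqMan qRT-PCR, normalised to ACTB, GAPDH and POLR2A, and fitted bidirectionally versus DMSO.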

Read-out in assay [4]: Phosphatase and tensin (PTEN), PTEN (gene 5728)
Kind of assay: LTEA_HepaRG_PTEN: Life Technologies and Expression Analysis (LTEA) Assay for Phosphatase and tensin (PTEN) using HepaRG (AID 2283523). In outline: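 Read-out is PTEN transcript level by multiplexed TaqMan qRT-PCR after 48 h chemical treatment of human HepaRG cultures in serum-free induction medium. Concentrations spanned 100 uM downward in half-log steps, 0.5% DMSO throughout; activity fitted in both directions against vehicle.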

Read-out in assay [5]: Pyruvate Dehydrogenase Kinase 4 (PDK4), PDK4 (gene 5166)
Put plainly: LTEA_HepaRG_PDK4: Life Technologies and Expression Analysis (LTEA) Assay for Pyruvate Dehydrogenase Kinase 4 (PDK4) using HepaRG (AID 2283525). In outline:
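In this multiplexed human HepaRG expression assay, cells are treated 48 h with test chemicals across an eight-point range starting at 100 uM. PDK4 mRNA changes, normalized to ACTB/GAPDH/POLR2A, are fitted in both directions relative to vehicle.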

Read-out in assay [6]: NAD(P)H dehydrogenase [quinone] 1 (NQO1), NQO1 (gene 1728)
Put plainly: LTEA_HepaRG_NQO1: Life Technologies and Expression Analysis (LTEA) Assay for NAD(P)H dehydrogenase [quinone] 1 (NQO1) using HepaRG (AID 2283526). In outline: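 Differentiated human HepaRG cells in serum-free induction medium, dosed in duplicate for 48 h at 8 half-log concentrations up to 100 uM in 0.5% DMSO. NQO1 mRNA by qRT-PCR normalized to ACTB, GAPDH, POLR2A; bidirectional fit versus DMSO baseline.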

Read-out in assay [7]: succinate dehydrogenase complex iron sulfur subunit B (SDHB), SDHB (gene 6390)
Kind of assay: LTEA_HepaRG_SDHB: Life Technologies and Expression Analysis (LTEA) Assay for succinate dehydrogenase complex iron sulfur subunit B (SDHB) using HepaRG (AID 2283528). In outline: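 A human HepaRG culture in serum-free induction medium received test chemicals for 48 h over an eight-point range capped at 100 uM. SDHB expression change was quantified by qRT-PCR.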

Read-out in assay [8]: Signal transducer and activator of transcription 3 (Homo sapiens) (UniProt P40763)
Kind of assay: LTEA_HepaRG_STAT3: Life Technologies and Expression Analysis (LTEA) Assay for Signal transducer and activator of transcription (STAT3) using HepaRG (AID 2283529). In outline:
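Read-out is STAT3 mRNA level by qRT-PCR, normalized to three housekeeping genes, in human HepaRG liver cells treated for 48 h. Concentrations ran from 100 uM downward in half-log steps; curves were fitted for gain or loss relative to 0.5% DMSO.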

Read-out in assay [9]: solute carrier (SLCO1B1), SLCO1B1 (gene 10599)
Kind of assay: LTEA_HepaRG_SLCO1B1: Life Technologies and Expression Analysis (LTEA) Assay for solute carrier (SLCO1B1) using HepaRG (AID 2283530). In outline:
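Human HepaRG cultures treated for 48 h with an eight-concentration half-log series topping at 100 uM; SLCO1B1 measured by qRT-PCR and fitted bidirectionally relative to DMSO.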

Read-out in assay [10]: sulfotransferase 2A1 (SULT2A1), SULT2A1 (gene 6822)
Put plainly: LTEA_HepaRG_SULT2A1: Life Technologies and Expression Analysis (LTEA) Assay for sulfotransferase 2A1 (SULT2A1) using HepaRG (AID 2283531). In outline:
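Gene-expression endpoint in a human liver cell line: SULT2A1 mRNA change after 48 h chemical treatment, curves fitted in both directions relative to 0.5% DMSO vehicle. Concentrations spanned eight half-log steps from 100 uM.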

Read-out in assay [11]: Transforming Growth Factor (TGFA), TGFA (gene 7039)
Kind of assay: LTEA_HepaRG_TGFA: Life Technologies and Expression Analysis (LTEA) Assay for Transforming Growth Factor (TGFA) using HepaRG (AID 2283532). In outline:
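HepaRG (human liver line), 48 h exposure, 8 conc. half-log down from 100 uM, 0.5% DMSO vehicle, duplicates; serum-free induction medium. TGFA mRNA by TaqMan qRT-PCR, ACTB/GAPDH/POLR2A normalization; gain/loss fit vs DMSO.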

Read-out in assay [12]: Transforming Growth Factor (TGFB1), TGFB1 (gene 7040)
Put plainly: LTEA_HepaRG_TGFB1: Life Technologies and Expression Analysis (LTEA) Assay for Transforming Growth Factor (TGFB1) Transporter using HepaRG (AID 2283533). In outline:
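Eight-point concentration-response (max 100 uM, half-log) in HepaRG under serum-free induction conditions, 48 h. TGFB1 mRNA by qRT-PCR, housekeeping-normalized.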

Read-out in assay [13]: TIMP1, TIMP1 (gene 7076)
Put plainly: LTEA_HepaRG_TIMP1: Life Technologies and Expression Analysis (LTEA) Assay for TIMP1 using HepaRG (AID 2283534).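 As to outcome: TaqMan qRT-PCR signal normalized to ACTB GAPDH and POLR2A housekeeping genes.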 In outline: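 TIMP1 induction or repression in HepaRG cells after 48 h chemical exposure (eight concentrations, highest 100 uM), assessed by normalized qRT-PCR with bidirectional fitting to DMSO controls.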

Read-out in assay [14]: Tumor necrosis factor receptor 1 (TNFRSF1A), TNFRSF1A (gene 7132)
Put plainly: LTEA_HepaRG_TNFRSF1A: Life Technologies and Expression Analysis (LTEA) Assay for Tumor necrosis factor receptor 1 (TNFRSF1A) using HepaRG (AID 2283535). In outline: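 Assay uses 48 h chemical treatment of differentiated HepaRG monolayers, tested in duplicate at eight concentrations from 100 uM downward in 0.5% DMSO. mRNA is normalized to ACTB, GAPDH and POLR2A, with induction or suppression fitted relative to vehicle.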

Read-out in assay [15]: Thyroid Hormone Responsive (THRSP), THRSP (gene 7069)
Kind of assay: LTEA_HepaRG_THRSP: Life Technologies and Expression Analysis (LTEA) Assay for Thyroid Hormone Responsive (THRSP) using HepaRG (AID 2283536). In outline:
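mRNA induction or loss relative to 0.5% DMSO vehicle was fitted bidirectionally across an eight-point curve whose highest exposure was 100 uM. Human HepaRG liver cells received chemicals in duplicate over 48 h before RNA extraction.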

Read-out in assay [16]: Cellular tumor antigen p53 (Homo sapiens) (UniProt P04637)
Kind of assay: LTEA_HepaRG_TP53: Life Technologies and Expression Analysis (LTEA) Assay for Tumor Protein P53 (TP53) using HepaRG (AID 2283537). In outline:
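Gain or loss of TP53 mRNA signal is scored relative to 0.5% DMSO after 48 h chemical treatment of HepaRG liver cells, tested in duplicate at eight half-log concentrations up to 100 uM.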

Read-out in assay [17]: UDP glucuronosyltransferase (UGT1A1), UGT1A1 (gene 54658)
Kind of assay: LTEA_HepaRG_UGT1A1: Life Technologies and Expression Analysis (LTEA) Assay for UDP glucuronosyltransferase (UGT1A1) using HepaRG (AID 2283538). In outline: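 HepaRG cells, 0.5% DMSO vehicle, 48 h exposure in serum-free induction medium to 8-point half-log series topping at 100 uM, in duplicate. UGT1A1 mRNA by Fluidigm qRT-PCR, normalized to ACTB/GAPDH/POLR2A; bidirectional fit versus DMSO.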

Read-out in assay [18]: Nuclear factor NF-kappa-B p105 subunit (Homo sapiens) (UniProt P19838)
Kind of assay: LTEA_HepaRG_NFKB1: Life Technologies and Expression Analysis (LTEA) Assay for Nuclear Factor Kappa B Subunit 1 (NFKB1) using HepaRG (AID 2283521). In outline: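 Human HepaRG cells receive eight half-log concentrations, highest 100 uM, for 48 h. NFKB1 expression is then quantified by qRT-PCR and analysed for up- or down-regulation relative to 0.5% DMSO vehicle.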

Read-out in assay [19]: Nuclear factor erythroid 2-related factor 2 (Homo sapiens) (UniProt Q16236)
Put plainly: LTEA_HepaRG_NFE2L2: Life Technologies and Expression Analysis (LTEA) Assay for Nuclear factor erythroid 2-related factor 2 (NFE2L2) Transcription Factor using HepaRG (AID 2283527).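 Also: TaqMan qRT-PCR transcript level normalised to ACTB GAPDH and POLR2A housekeeping genes.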 In outline:
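Transcript level of NFE2L2 is the read-out, measured by microfluidic TaqMan qRT-PCR and normalized to three housekeeping genes. Human HepaRG cultures received test chemical for 48 h at up to 100 uM in half-log steps. Gain or loss of signal is fitted relative to 0.5% DMSO.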

More than one record can exist for a structure, and the calls need not agree. Active and inactive are the calls of the source. The calls were made as follows: active = hit-call score of the fitted dose curve at least 0.9, where 1 is the maximum; inactive = score below 0.9.

Sequence of Signal transducer and activator of transcription 3 (Homo sapiens) (P40763 whole entry, looked up): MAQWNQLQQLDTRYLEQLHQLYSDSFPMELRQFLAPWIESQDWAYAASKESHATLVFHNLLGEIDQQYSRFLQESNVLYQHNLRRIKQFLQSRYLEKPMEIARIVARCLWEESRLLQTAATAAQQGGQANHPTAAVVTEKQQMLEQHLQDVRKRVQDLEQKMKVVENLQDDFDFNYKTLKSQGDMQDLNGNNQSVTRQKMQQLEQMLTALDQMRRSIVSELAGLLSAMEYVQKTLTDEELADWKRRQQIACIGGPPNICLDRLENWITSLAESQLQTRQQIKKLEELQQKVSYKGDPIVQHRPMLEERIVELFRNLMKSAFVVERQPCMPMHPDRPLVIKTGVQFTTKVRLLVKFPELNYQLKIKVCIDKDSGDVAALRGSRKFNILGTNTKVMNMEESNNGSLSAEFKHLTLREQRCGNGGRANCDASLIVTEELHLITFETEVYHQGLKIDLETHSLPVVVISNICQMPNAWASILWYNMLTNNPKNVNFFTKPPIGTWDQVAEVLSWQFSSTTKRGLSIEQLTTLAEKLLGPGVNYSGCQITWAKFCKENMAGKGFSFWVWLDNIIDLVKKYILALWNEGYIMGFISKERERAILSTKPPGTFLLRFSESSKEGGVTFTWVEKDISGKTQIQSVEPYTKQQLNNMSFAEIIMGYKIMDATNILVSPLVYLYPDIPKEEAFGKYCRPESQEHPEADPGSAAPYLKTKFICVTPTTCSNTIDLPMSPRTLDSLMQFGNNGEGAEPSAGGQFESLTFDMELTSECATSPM
Sequence of Nuclear factor NF-kappa-B p105 subunit (Homo sapiens) (P19838 whole entry, looked up): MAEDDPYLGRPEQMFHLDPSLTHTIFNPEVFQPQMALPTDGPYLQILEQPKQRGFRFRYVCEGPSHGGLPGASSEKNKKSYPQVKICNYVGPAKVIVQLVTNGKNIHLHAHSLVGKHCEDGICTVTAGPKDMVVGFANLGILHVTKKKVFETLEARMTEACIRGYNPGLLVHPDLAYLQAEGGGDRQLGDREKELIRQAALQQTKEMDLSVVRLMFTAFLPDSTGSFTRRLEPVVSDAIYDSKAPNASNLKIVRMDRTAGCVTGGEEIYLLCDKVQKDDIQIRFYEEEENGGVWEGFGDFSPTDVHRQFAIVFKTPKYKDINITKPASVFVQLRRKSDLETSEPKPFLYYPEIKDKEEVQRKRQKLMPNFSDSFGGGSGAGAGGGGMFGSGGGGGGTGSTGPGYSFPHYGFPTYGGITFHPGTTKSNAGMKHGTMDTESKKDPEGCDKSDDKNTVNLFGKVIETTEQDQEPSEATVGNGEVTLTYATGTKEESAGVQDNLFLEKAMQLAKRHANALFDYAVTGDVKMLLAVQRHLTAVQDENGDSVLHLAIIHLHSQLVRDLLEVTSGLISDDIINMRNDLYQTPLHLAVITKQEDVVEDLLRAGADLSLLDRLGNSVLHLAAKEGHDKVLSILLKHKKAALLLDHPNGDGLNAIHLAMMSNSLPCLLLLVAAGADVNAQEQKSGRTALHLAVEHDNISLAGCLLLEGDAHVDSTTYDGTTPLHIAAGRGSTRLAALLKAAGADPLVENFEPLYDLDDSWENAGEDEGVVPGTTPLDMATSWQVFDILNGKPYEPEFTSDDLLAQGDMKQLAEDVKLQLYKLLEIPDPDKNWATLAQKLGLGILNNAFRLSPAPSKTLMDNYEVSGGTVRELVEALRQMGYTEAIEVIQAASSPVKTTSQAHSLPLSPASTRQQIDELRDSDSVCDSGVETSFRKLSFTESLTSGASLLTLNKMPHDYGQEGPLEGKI
Sequence of Nuclear factor erythroid 2-related factor 2 (Homo sapiens) (Q16236 whole entry, looked up): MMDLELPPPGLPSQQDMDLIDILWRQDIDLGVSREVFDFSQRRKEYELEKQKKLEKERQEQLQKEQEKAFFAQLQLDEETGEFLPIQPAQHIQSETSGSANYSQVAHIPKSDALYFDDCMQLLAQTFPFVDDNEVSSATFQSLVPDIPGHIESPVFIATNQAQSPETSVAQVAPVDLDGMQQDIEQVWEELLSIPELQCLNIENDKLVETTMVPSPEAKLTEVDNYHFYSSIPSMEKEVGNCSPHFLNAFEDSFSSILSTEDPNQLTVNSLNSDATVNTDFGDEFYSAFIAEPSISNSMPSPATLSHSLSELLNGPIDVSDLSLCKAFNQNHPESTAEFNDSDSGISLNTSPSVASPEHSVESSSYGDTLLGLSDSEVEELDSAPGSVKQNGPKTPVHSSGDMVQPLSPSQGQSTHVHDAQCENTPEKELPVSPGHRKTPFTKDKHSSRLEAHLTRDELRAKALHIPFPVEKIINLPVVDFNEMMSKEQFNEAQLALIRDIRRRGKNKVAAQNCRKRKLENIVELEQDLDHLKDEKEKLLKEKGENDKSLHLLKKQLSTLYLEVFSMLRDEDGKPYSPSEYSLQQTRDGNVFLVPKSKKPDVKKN
Sequence of Cellular tumor antigen p53 (Homo sapiens) (P04637 whole entry, looked up): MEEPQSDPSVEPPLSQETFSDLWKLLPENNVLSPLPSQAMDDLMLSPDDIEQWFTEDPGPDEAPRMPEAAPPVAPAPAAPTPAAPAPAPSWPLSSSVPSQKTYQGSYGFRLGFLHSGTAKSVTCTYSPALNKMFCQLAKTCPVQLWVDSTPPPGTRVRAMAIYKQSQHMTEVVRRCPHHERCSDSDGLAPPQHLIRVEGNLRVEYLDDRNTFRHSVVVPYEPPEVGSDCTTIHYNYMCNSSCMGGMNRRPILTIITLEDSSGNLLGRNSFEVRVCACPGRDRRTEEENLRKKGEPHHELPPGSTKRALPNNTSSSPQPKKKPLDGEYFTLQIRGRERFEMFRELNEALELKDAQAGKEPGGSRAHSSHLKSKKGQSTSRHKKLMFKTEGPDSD

`CSC(=O)c1cccc2nnsc12`: the result in assay [1], in assay [2], in assay [3], in assay [4], in assay [5] and in assay [6] was inactive. Moreover, the result in assay [7], in [8], in assay [9], in assay [10], in assay [11] and in [12] was inactive. Besides, the result in [13], in assay [14], in [15], in assay [16] and in assay [17] was inactive.

One may read the AC50 as the concentration at which the activity in the assay is half-maximal. For `O=C(Nc1ccc([N+](=O)[O-])cc1Cl)c1cc(Cl)ccc1O`, the AC50 is 1.99 µM (active) in assay [2]; 3.47 µM (active) in [3]; 4.53 µM (active) in [4]; 4.31 µM (active) in assay [5]; 13.4 µM (active) in assay [6]; 2.68 µM (active) in assay [7]. Moreover, the AC50 in assay [8] is 2.9 µM (active); in assay [9] it was 3.28 µM (active); in assay [10], 5.12 µM (active); in [11], 1.93 µM (active); in assay [12], 3.95 µM (active); in assay [13], 3.18 µM (active). The AC50 in assay [14] is 10.1 µM (active); in assay [17] it was 3.65 µM (active). Moreover, the compound was called inactive in assay [18], in [15] and in assay [16].

For the compound `CC(C)(c1ccc(O)cc1)c1ccc(O)cc1`, the result in assay [2], in assay [18], in assay [3], in assay [4], in [5] and in [6] was inactive. In addition, the call in assay [19], in assay [7], in assay [8], in assay [9], in assay [10] and in [11] was inactive. Further, the outcome in [12], in [13], in assay [14], in assay [15], in assay [16] and in [17] was inactive. Further, the AC50 in assay [7] is 0.005 µM (active); in assay [9], 9.92 µM (active); in assay [10] it was 291 µM (active).

These data come from PubChem BioAssay (EPA / NIEHS).
